Experimental data as given in PubChem BioAssay (EPA / NIEHS).
Active and inactive are the calls of the source. The calls were made as follows: active = hit-call score of the fitted dose curve at least 0.9, where 1 is the maximum; inactive = score below 0.9.

How the values were obtained:
[1] = ATG_CRE_CIS: Attagene CIS-FACTORIAL HepG2 Assay for human cAMP Responsive Element (CRE) binding protein 3 (AID 2282926); details: HepG2 CRE cis-reporter, Attagene multiplexed mRNA; actives raise or lower the signal
Procedure, shortened: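 We dosed HepG2 cells bearing multiple cis-promoter reporter units for 24 h and measured reporter mRNA by RT-PCR with capillary electrophoresis detection. Bidirectional concentration-response fitting used DMSO as negative control.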

[2] = molecular target: CCAAT/enhancer-binding protein beta (Homo sapiens) (UniProt P17676); assay: ATG_C_EBP_CIS: Attagene CIS-FACTORIAL HepG2 Assay for human CCAAT/Enhancer Binding Protein (C/EBP) beta (AID 2282927); details: HepG2 Attagene cis-factorial transcription factor reporter; actives raise or lower the signal
Procedure, shortened: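 HepG2, transient MRTU transfection, 24 h treatment. RT-PCR plus CE fluorescence; DMSO negative control, bidirectional fit.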

[3] = ATG_CMV_CIS: Attagene CIS-FACTORIAL HepG2 Assay for human CMV (Internal Marker) (AID 2282928); details: HepG2 CMV promoter reporter, transcription factor profiling; actives raise or lower the signal;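 also: endpoint acts as a background internal control marker rather than a target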
Procedure, shortened: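 After transient transfection of HepG2 with reporter transcription units driven by cis-regulatory promoters, cells receive test chemical for 24 h. Labeled reporter amplicons, digested with HpaI, are sized and quantified by capillary electrophoresis against DMSO.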

[4] = ATG_DR4_LXR_CIS: Attagene CIS-FACTORIAL HepG2 Assay for human Liver X Receptor (LXR), DR4 submotif (AID 2282929); details: HepG2 Attagene DR4 cis-reporter, mRNA transcription; actives raise or lower the signal
Procedure, shortened: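 HepG2 cells were transiently transfected with multiple cis-regulated reporter units and dosed for 24 hours. The DR4 reporter mRNA was quantified by RT-PCR, 6-FAM labelling and capillary electrophoresis. Bidirectional fits used DMSO as baseline.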

[5] = molecular target: Aryl hydrocarbon receptor (Homo sapiens) (UniProt P35869); assay: ATG_Ahr_CIS: Attagene CIS-FACTORIAL HepG2 Assay for human Aryl Hydrocarbon Receptor (Ahr) (AID 2282930); details: HepG2 AhR cis-factorial reporter transcription; actives raise or lower the signal
Procedure, shortened: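 Endogenous factor activity is tracked through cis-promoter reporter units transfected into HepG2 cells. Transcript levels at 24 h are read by fluorescent RT-PCR and capillary electrophoresis, with activity in either direction scored relative to DMSO.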

[6] = ATG_AP_1_CIS: Attagene CIS-FACTORIAL HepG2 Assay for human Activator Protein 1 (AP-1) (AID 2282931); details: HepG2 Attagene cis-factorial AP-1 reporter mRNA; actives raise or lower the signal
Procedure, shortened: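 HepG2 cells transiently transfected with cis-element-driven reporter transcription units, dosed for 24 hours. Reporter mRNA measured by RT-PCR, 6-FAM labelling, HpaI digestion and capillary electrophoresis. Bidirectional fitting against DMSO baseline.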

[7] = ATG_AP_2_CIS: Attagene CIS-FACTORIAL HepG2 Assay for human Activator Protein 2 (AP-2) (AID 2282932); details: HepG2 AP-2 cis-reporter, Attagene transcription factor profiling; actives raise or lower the signal
Procedure, shortened: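 HepG2 cells transiently transfected with cis-element reporter units and exposed for 24 h. Reporter mRNA measured by RT-PCR, FAM labelling, HpaI digestion and capillary electrophoresis. Changes in either direction fitted relative to DMSO.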

[8] = ATG_BRE_CIS: Attagene CIS-FACTORIAL HepG2 Assay for human Bone Morphogenetic Protein (BMP) Response Element (BRE) (AID 2282933); details: HepG2 BMP response element reporter, Attagene transcription factor profiling; actives raise or lower the signal
Procedure, shortened: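 Read-out: reporter mRNA induction quantified by RT-PCR and capillary electrophoresis after 24 h chemical exposure of transfected HepG2 cells. Endogenous factor activity on the BMP response element; gain or loss fitted against DMSO baseline.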

[9] = molecular target: Retinoic acid receptor alpha (Homo sapiens) (UniProt P10276); assay: ATG_DR5_RAR_CIS: Attagene CIS-FACTORIAL HepG2 Assay for human Retinoic Acid Receptor Alpha (RARE), DR5 submotif (AID 2282934); details: HepG2 Attagene cis-factorial RARE DR5 reporter, mRNA; actives raise or lower the signal
Procedure, shortened: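 After 24 h of chemical exposure, transiently transfected HepG2 cells were lysed for total RNA; the DR5-regulated reporter transcript was quantified via RT-PCR and capillary electrophoresis, with activity fitted bidirectionally against DMSO.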

[10] = ATG_E_Box_CIS: Attagene CIS-FACTORIAL HepG2 Assay for human Enhancer Box (E-box) (AID 2282936); details: HepG2 E-box cis-reporter transcription, actives raise or lower the signal
Procedure, shortened: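 HepG2 cells transiently transfected with multiplexed cis-element reporter units, dosed 24 h; reporter mRNA quantified by RT-PCR, 6-FAM labelling, HpaI digestion and capillary electrophoresis. E-box (USF1) signal fitted bidirectionally vs DMSO.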

[11] = ATG_M_61_CIS: Attagene CIS-FACTORIAL HepG2 Assay for M61 Transcription Factor (Internal Marker) (AID 2282937); details: HepG2 Attagene CIS-FACTORIAL M61 internal marker reporter; actives raise or lower the signal
Procedure, shortened: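 HepG2 cells transiently transfected with multiplexed cis-promoter reporter units reporting endogenous transcription factor activity, measured 24 h after dosing. Reporter mRNA quantified by RT-PCR and capillary electrophoresis; bidirectional fit against DMSO baseline.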

[12] = ATG_EGR_CIS: Attagene CIS-FACTORIAL HepG2 Assay for human Early Growth Response 1 (EGR1) (AID 2282938); details: HepG2 Attagene CIS-FACTORIAL EGR reporter mRNA; actives raise or lower the signal
Procedure, shortened: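 HepG2 cells transiently transfected with cis-element-driven multiplexed reporter units, dosed for 24 h. EGR1-element reporter mRNA quantified by RT-PCR, 6-FAM labelling, HpaI digestion and capillary electrophoresis; bidirectional fit versus DMSO.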

[13] = ATG_M_19_CIS: Attagene CIS-FACTORIAL HepG2 Assay for M19 Transcription Factor (Internal Marker) (AID 2282939); details: HepG2 Attagene CIS-FACTORIAL M19 internal marker reporter; actives raise or lower the signal
Procedure, shortened: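 Readout: fluorescent reporter-transcript fragments by capillary electrophoresis after RT-PCR. Human HepG2 liver cells carried transfected MRTU constructs reporting endogenous transcription-factor activity; exposure 24 h. Gain or loss of signal fitted relative to DMSO.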

[14] = ATG_ERE_CIS: Attagene CIS-FACTORIAL HepG2 Assay for Estrogen Response Element (ERE) (AID 2282940); details: HepG2 ERE cis-reporter, Attagene RNA transcript; actives raise or lower the signal
Procedure, shortened: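 Readout: reporter mRNA induction by RT-PCR, FAM-labelled primer extension, HpaI digestion and capillary electrophoresis, 24 h after dosing transfected HepG2 cells. Endogenous transcription factors act on cis-element-regulated reporters. Gain or loss fitted against DMSO.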

[15] = ATG_Ets_CIS: Attagene CIS-FACTORIAL HepG2 Assay for human Erythroblast Transformation Specific (ETS) (AID 2282941); details: HepG2 ETS cis-reporter transcription, actives raise or lower the signal
Procedure, shortened: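 Human HepG2 hepatoma cells were transiently transfected with promoter-driven reporter constructs and treated for 24 hours. Reporter transcripts were quantified by RT-PCR with fluorescent primer extension; bidirectional curve fitting used DMSO as reference.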

[16] = molecular target: Hepatocyte nuclear factor 3-beta (Homo sapiens) (UniProt Q9Y261); assay: ATG_FoxA2_CIS: Attagene CIS-FACTORIAL HepG2 Assay for human Forkhead box A2 (FOXA2) (AID 2282942); details: HepG2 cis-reporter transcription factor activity, 24 h; actives raise or lower the signal
Procedure, shortened: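 HepG2 transiently transfected with a multiplexed cis-promoter reporter library read endogenous FOXA2 activity. After 24 h compound exposure, reporter mRNA was quantified by RT-PCR, HpaI digestion and capillary electrophoresis. Bidirectional fit against DMSO.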

[17] = ATG_FoxO_CIS: Attagene CIS-FACTORIAL HepG2 Assay for human Forkhead box O (FoxO) (AID 2282943); details: HepG2 Attagene cis-reporter, FoxO element, mRNA; actives raise or lower the signal
Procedure, shortened: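 Transfected HepG2 reporter cells exposed to test chemical for 24 h; reporter RNA measured by reverse transcription, PCR and fluorescent capillary electrophoresis; curves fitted for increases and decreases against DMSO.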

[18] = ATG_GATA_CIS: Attagene CIS-FACTORIAL HepG2 Assay for human GATA Binding Protein (AID 2282944); details: HepG2 GATA cis-element reporter, Attagene multiplex mRNA; actives raise or lower the signal
Procedure, shortened: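 Read-out: fluorescent reporter mRNA fragments resolved by capillary electrophoresis after RT-PCR. Human liver HepG2 cells carried transiently transfected cis-regulated reporter constructs; chemicals incubated 24 h; gain or loss of signal fitted relative to DMSO.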

[19] = ATG_GLI_CIS: Attagene CIS-FACTORIAL HepG2 Assay for human Zinc Finger Protein GLI1 (AID 2282945); details: HepG2, Attagene cis-factorial reporter mRNA, GLI element; actives raise or lower the signal
Procedure, shortened: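 Transiently transfected HepG2 cells report endogenous transcription factor activity via cis-element-driven reporter units. After 24 h compound exposure, reporter mRNA was measured by RT-PCR with capillary electrophoresis; bidirectional fitting against DMSO baseline.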

[20] = molecular target: Transcription factor E2F1 (Homo sapiens) (UniProt Q01094); assay: ATG_E2F_CIS: Attagene CIS-FACTORIAL HepG2 Assay for human E2F Transcription Factor 1 (AID 2282935); details: HepG2 Attagene cis-reporter, E2F reporter RNA transcripts; actives raise or lower the signal
Procedure, shortened: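 Endogenous E2F1 activity read through cis-promoter reporter units transfected into HepG2. After 24 h compound treatment, reporter mRNA measured by RT-PCR, HpaI digestion and capillary electrophoresis. Bidirectional fit versus DMSO.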

Measured: AC50

Sequence of CCAAT/enhancer-binding protein beta (Homo sapiens) (P17676 whole entry, looked up): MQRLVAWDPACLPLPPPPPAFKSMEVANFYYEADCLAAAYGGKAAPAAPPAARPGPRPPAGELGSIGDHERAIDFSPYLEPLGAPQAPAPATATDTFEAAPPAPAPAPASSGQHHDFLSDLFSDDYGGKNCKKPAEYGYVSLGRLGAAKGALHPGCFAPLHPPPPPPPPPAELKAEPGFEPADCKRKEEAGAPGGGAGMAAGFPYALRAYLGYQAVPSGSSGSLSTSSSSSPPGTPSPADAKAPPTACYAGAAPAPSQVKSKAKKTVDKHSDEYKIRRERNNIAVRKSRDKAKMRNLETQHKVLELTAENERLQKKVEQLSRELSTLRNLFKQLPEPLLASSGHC
Sequence of Hepatocyte nuclear factor 3-beta (Homo sapiens) (Q9Y261 whole entry, looked up): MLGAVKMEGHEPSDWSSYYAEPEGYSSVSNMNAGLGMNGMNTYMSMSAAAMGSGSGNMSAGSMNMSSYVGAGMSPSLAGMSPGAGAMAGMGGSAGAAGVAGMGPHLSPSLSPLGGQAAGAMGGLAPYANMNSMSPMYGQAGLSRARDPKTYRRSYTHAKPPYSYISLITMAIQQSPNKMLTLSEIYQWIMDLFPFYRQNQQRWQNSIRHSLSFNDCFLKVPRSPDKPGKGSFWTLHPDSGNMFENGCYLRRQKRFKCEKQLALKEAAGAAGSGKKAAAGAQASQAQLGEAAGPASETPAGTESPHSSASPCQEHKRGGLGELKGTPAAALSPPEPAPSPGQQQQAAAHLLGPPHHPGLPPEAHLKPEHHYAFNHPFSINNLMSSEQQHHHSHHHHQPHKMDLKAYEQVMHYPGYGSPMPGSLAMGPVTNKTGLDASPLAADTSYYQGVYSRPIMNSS
Sequence of Transcription factor E2F1 (Homo sapiens) (Q01094 whole entry, looked up): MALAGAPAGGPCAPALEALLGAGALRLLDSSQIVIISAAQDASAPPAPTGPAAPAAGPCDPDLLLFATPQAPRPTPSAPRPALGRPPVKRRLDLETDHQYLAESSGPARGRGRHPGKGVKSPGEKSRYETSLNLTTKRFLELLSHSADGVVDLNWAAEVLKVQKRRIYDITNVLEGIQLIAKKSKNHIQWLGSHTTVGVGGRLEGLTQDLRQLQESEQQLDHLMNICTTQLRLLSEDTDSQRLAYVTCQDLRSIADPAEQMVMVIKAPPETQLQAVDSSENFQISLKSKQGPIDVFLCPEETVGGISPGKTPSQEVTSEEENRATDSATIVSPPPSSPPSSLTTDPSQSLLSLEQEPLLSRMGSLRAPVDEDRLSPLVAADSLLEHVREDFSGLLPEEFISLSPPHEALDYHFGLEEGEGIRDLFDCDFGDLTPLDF
Sequence of Retinoic acid receptor alpha (Homo sapiens) (P10276 whole entry, looked up): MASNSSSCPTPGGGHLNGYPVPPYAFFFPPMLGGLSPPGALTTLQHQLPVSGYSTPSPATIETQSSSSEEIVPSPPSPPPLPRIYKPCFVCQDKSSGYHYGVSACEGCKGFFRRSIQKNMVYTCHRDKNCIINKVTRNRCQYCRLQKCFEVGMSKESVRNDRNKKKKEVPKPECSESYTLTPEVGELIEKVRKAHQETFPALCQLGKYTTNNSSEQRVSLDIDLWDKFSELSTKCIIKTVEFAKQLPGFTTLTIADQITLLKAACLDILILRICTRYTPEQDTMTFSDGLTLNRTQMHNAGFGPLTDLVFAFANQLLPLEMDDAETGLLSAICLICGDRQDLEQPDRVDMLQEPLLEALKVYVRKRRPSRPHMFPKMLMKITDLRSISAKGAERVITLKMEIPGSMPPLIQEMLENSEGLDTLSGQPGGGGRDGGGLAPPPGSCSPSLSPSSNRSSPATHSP
Sequence of Aryl hydrocarbon receptor (Homo sapiens) (P35869 whole entry, looked up): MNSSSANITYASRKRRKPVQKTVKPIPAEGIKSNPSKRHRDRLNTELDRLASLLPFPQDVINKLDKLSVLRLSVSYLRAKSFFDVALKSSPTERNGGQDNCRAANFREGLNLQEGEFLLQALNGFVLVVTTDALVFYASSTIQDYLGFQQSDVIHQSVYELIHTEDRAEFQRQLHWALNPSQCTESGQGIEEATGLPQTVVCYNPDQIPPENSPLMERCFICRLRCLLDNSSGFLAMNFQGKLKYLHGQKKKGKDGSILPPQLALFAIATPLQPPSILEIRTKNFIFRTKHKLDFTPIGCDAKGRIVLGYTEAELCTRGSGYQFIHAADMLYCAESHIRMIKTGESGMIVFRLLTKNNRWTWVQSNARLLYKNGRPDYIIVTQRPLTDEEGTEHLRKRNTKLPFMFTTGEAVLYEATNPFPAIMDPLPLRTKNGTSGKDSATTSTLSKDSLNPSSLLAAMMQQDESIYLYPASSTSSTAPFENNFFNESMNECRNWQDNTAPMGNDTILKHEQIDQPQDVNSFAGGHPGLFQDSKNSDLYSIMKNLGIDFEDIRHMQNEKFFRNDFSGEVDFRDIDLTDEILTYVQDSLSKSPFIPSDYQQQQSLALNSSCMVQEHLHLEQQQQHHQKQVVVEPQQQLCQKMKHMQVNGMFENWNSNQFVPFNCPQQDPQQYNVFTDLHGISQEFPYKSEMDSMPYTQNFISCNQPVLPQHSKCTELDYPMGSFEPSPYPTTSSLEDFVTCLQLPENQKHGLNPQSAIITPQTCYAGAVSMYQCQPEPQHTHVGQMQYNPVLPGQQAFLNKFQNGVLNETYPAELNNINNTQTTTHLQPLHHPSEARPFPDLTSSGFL

CCc1nccnc1C
inactive: [1] | [2] | [3] | [4] | [5] | [6] | [7] | [8] | [9] | [10] | [11] | [12] | [13] | [14] | [15] | [16] | [17] | [18] | [19]

C=C(C)C(=O)OCCO
inactive: [1] | [2] | [3] | [4] | [5] | [6] | [7] | [8] | [9] | [20] | [10] | [12] | [13] | [14] | [15] | [16] | [17] | [18] | [19]

CC(C)COC(=O)C=Cc1ccccc1
inactive: [1] | [2] | [3] | [4] | [5] | [8] | [9] | [20] | [10] | [11] | [12] | [13] | [14] | [15] | [16] | [17] | [18] | [19]
active: [6] 139 µM

CC(C)(C)c1ccc(N)cc1
inactive: [1] | [2] | [3] | [4] | [5] | [6] | [8] | [9] | [20] | [10] | [11] | [12] | [13] | [15] | [16] | [17] | [18] | [19]
active: [14] 59.9 µM

CC/C=C\C/C=C\C/C=C\CCCCCCCC(=O)O
active: [1] 173 µM | [4] 153 µM | [6] 161 µM | [10] 100 µM | [12] 103 µM
inactive: [2] | [3] | [5] | [7] | [8] | [9] | [13] | [14] | [15] | [16] | [17] | [18] | [19]

COC(=O)/C=C/C(C)=C\C=C\C(C)=C\C=C\C=C(C)\C=C\C=C(C)\C=C\C(=O)O
inactive: [1] | [2] | [3] | [4] | [5] | [6] | [7] | [8] | [9] | [10] | [11] | [12] | [13] | [14] | [15] | [17] | [18] | [19]

C=C[Si](C)(C)O[Si](C)(C)C=C
inactive: [1] | [2] | [3] | [4] | [6] | [7] | [8] | [9] | [20] | [10] | [11] | [12] | [13] | [14] | [15] | [16] | [17] | [18] | [19]

C=C(C)CCO
inactive: [1] | [2] | [3] | [4] | [6] | [7] | [8] | [9] | [20] | [10] | [11] | [12] | [13] | [14] | [15] | [16] | [17] | [18] | [19]
